Assay outcomes deposited in PubChem BioAssay by National Center for Advancing Translational Sciences (NCATS).
POLK inh = blocks human DNA polymerase kappa activity; Q9UBT6; purified Pol kappa, fluorescent DNA synthesis assay, 10 min; Potency, µM (highest dose often 107 µM), usual class: inhibitors; actives 0.53% (n = 400,000); AID 588579
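Activity was followed as the change in fluorescence between reads at 0 and 10 min after starting the reaction with 50 nM substrate. Beforehand, 10 nM polymerase had been preincubated with compound for 15 min at room temperature.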
Pol iota inh = blocks human DNA polymerase iota activity; actives 1% (n = 390,000); Potency, µM (doses to about 115 µM), actives largely listed as inhibitors; Pol iota fluorescent replication assay, 10 min
Target sequence (Q9UNA4 whole entry, looked up): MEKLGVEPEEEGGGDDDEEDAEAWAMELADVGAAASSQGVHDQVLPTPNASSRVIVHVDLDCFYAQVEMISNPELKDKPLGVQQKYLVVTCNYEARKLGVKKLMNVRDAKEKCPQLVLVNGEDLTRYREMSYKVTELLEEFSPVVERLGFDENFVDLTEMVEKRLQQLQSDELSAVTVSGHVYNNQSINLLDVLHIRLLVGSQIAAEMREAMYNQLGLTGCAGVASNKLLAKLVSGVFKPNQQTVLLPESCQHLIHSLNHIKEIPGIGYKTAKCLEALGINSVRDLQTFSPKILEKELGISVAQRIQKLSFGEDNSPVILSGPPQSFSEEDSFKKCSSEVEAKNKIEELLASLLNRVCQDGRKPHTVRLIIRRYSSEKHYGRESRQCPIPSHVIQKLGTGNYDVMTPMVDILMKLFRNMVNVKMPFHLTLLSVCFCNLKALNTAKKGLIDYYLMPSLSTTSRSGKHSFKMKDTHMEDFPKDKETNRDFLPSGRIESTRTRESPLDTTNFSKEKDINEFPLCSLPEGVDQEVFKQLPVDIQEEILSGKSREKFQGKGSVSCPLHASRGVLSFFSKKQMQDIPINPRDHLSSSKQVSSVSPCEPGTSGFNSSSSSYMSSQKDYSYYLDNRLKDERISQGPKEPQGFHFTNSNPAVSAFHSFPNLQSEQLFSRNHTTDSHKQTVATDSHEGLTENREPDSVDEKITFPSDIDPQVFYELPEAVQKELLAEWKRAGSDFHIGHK
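Fluorescent replication assay read twice, at 0 min and 10 min after adding 50 nM (final) substrate. Enzyme (10 nM) and compounds were first incubated 15 min at room temperature; enzyme-free buffer wells were negative controls.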
FEN1 inhibitor = blocks human flap endonuclease 1. P39748. Recombinant FEN1 flap cleavage, fluorescence, 15 min. Potency, µM (doses to about 114 µM), actives largely listed as inhibitors. actives 0.35% (n = 390,000); note: nearly all actives have a fitted effect of over 65% in size
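FEN1 at 10 nM, compound pretreatment for 15 min (room temperature), 50 nM final substrate to initiate; endpoint reads at 0 and 15 min; DMSO-only plates used as vehicle background.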
POLB inh = blocks human DNA polymerase beta activity; P06746; Pol beta primer extension/strand displacement, fluorescence kinetic; Potency, µM (doses to about 114 µM), hits mostly inhibitors; actives 1.3% (n = 340,000)
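10 nM enzyme + cpd, 15 min RT; start with substrate 50 nM final; read 0 min and after 10 min RT. Corrected, normalized data; 4-parameter Hill curve fit.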
Pol eta inh = inhibitors of human DNA polymerase eta | Q9Y253 | recombinant Pol eta, fluorescent DNA replication assay | Potency, µM (titrated, usually from 114 µM), most hits filed as inhibitors | actives 1.2% (n = 390,000)
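Fluorescent replication assay: 50 nM final substrate added after a 15 min room-temperature compound preincubation with 10 nM enzyme. Signal taken at 0 min and again at 10 min.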
WRN inhibitor = inhibitors of human WRN helicase; Potency, µM (top dose mostly 114 µM), hits mostly inhibitors; actives 0.46% (n = 360,000); Q14191; WRN helicase unwinding, fluorescent forked duplex, kinetic; AID 651768; note: nearly all actives have a fitted effect of over 55% in size
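Screening of the MLSMR collection measured strand separation of a quenched forked DNA duplex (100 nM) by 20 nM WRN with 2 mM ATP, all final. Compounds were preincubated with enzyme 15 min at room temperature.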
Numbers stand for hits; [ ] = remark or other dose. Most compounds without a hit are left out; they make up all but 2.4% or so of the library. Calls come from the whole dose curve; as a rule, active = well fitted curve in the direction sought with a large enough effect; inconclusive = small, poorly fitted or top-dose-only effect, or another doubt; inactive = no such curve, though single readings can be large; an effect the other way counts as inactive or inconclusive.

Screening O=C(Nc1cccc(Cl)c1)Nc1nnc(-c2ccncc2)s1 returned POLK inh inactive, Pol iota inh inconclusive, FEN1 inhibitor inactive, POLB inh 40µM, Pol eta inh inconclusive and WRN inhibitor inactive.
Screening COc1ccc(C(=O)Nc2nnc(S(=O)(=O)N3CCCc4ccccc43)s2)cc1 returned POLK inh inactive, Pol iota inh inactive, FEN1 inhibitor inactive, POLB inh inactive and Pol eta inh inactive.
Screening Cc1ccc(-n2c(O)c(C=Nc3cc(C)on3)c3ccccc3c2=O)c(C)c1 returned POLK inh inactive, Pol iota inh inactive, FEN1 inhibitor inactive, POLB inh inconclusive, Pol eta inh inactive and WRN inhibitor 50.1µM.
For Cc1sc2nc(SCC(=O)Nc3ccc(S(N)(=O)=O)cc3)[nH]c(=O)c2c1C the results were POLK inh inactive, Pol iota inh inconclusive, FEN1 inhibitor inactive, POLB inh 25µM, Pol eta inh inconclusive and WRN inhibitor inactive[11.6 µM].
For COc1cc2c(cc1O)CCN[C@@]21CS[C@H]2c3c(OC(C)=O)c(C)c4c(c3C(COC1=O)N1C2C2c3c(cc(C)c(OC)c3O)CC([C@@H]1O)N2C)OCO4 (some centres not stated) the results were POLK inh inactive[19.4 µM].
Screening CN(C)c1ccc(/C=C/c2ccnc3ccc(F)cc23)cc1 returned POLK inh inactive, Pol iota inh inactive and FEN1 inhibitor inactive.
CCOC(=O)c1cnn2c(N)c(C#N)cnc12 was read as POLK inh inactive, Pol iota inh inactive, FEN1 inhibitor inactive, POLB inh inactive, Pol eta inh inactive and WRN inhibitor inactive.
For CC(=O)N1CCc2cc(S(=O)(=O)NC(C(=O)NC3CCCc4ccccc43)C(C)C)ccc21 (configuration not stated) the results were POLK inh inactive, Pol iota inh inactive, FEN1 inhibitor inactive, POLB inh 32µM, Pol eta inh inactive and WRN inhibitor inactive.
Screening COc1cc(NC(=O)Cn2c(C)cc(C)c(C#N)c2=O)cc(OC)c1 returned POLK inh inactive, Pol iota inh inactive, FEN1 inhibitor inactive, POLB inh inactive and Pol eta inh inactive.
Screening Nc1ccc(-c2nc3ccc(-c4nc5ccc(N)cc5[nH]4)cc3[nH]2)cc1 returned POLK inh 2.67µM, Pol iota inh 3.98µM, FEN1 inhibitor 35.5µM, POLB inh 1.41µM and Pol eta inh 6.31µM.
Screening CN1/C(=C/C=C(C#N)C#N)C=Cc2ccccc21 returned POLK inh inactive, Pol iota inh 79µM, FEN1 inhibitor inactive, POLB inh inactive, Pol eta inh inactive and WRN inhibitor inactive[11.6 µM].
Screening CS(=O)(=O)c1ccc2nc(NC(=O)c3ccccc3)sc2c1 returned POLK inh inactive, Pol iota inh inactive, FEN1 inhibitor inactive, POLB inh inactive, Pol eta inh inactive and WRN inhibitor inactive.
For Cc1ccc2oc(-c3cccc(NC(=S)NC(=O)/C=C/c4ccco4)c3)nc2c1 the results were POLK inh inconclusive, Pol iota inh inconclusive, FEN1 inhibitor inactive, POLB inh 45µM, Pol eta inh 13µM and WRN inhibitor inconclusive.
`O=C(Nc1ccc(-c2nc3ccccc3[nH]2)cc1)c1ccccc1NS(=O)(=O)c1ccc(F)cc1` gave POLK inh inactive, Pol iota inh inconclusive, FEN1 inhibitor inconclusive, POLB inh inactive, Pol eta inh 28.2µM and WRN inhibitor inactive.
O=C(O)CN1C(=O)/C(=C\c2cc(Br)ccc2OCc2ccc(Cl)cc2Cl)SC1=S was read as POLK inh inactive, Pol iota inh inconclusive, FEN1 inhibitor inactive, POLB inh 22.4µM, Pol eta inh inconclusive and WRN inhibitor inactive.
Screening O=C1CNC(=O)/C(=C/c2ccco2)N1 returned POLK inh 79µM, Pol iota inh inconclusive, FEN1 inhibitor inactive, POLB inh inactive, Pol eta inh inactive and WRN inhibitor inactive.
Screening O=C1N=C(N2CCOCC2)S/C1=C\c1ccc(OS(=O)(=O)c2ccccc2)cc1 returned POLK inh inactive, Pol iota inh inactive, FEN1 inhibitor inactive, POLB inh inactive, Pol eta inh inactive and WRN inhibitor inactive.
`O=C(O)c1cc(-c2ccco2)[nH]n1` gave POLK inh inactive, Pol iota inh inactive, FEN1 inhibitor inactive, POLB inh 28.2µM, Pol eta inh inconclusive and WRN inhibitor inactive.
Screening Cc1c(N=Cc2cc3c(cc2[N+](=O)[O-])OCO3)cccc1[N+](=O)[O-] returned POLK inh 45µM, Pol iota inh 7.9µM, FEN1 inhibitor inconclusive, Pol eta inh inconclusive and WRN inhibitor inactive[11.6 µM].
`CC(O)[C@@H](O)[C@H]1CNc2nc(N)[nH]c(=O)c2N1` (some centres not stated) gave Pol iota inh inactive, POLB inh inactive and Pol eta inh inactive.
Screening Cc1c([N+](=O)[O-])cc(C(=O)Oc2ccc(Br)cc2C(=S)N2CCCCC2)cc1[N+](=O)[O-] returned POLK inh inactive, Pol iota inh 89µM, FEN1 inhibitor inactive, POLB inh inactive, Pol eta inh inconclusive and WRN inhibitor inactive.
Screening CCOc1ccc(NC(=O)CNC(=O)c2nn(-c3ccc(OC)c(OC)c3)c(=O)c3ccccc23)cc1 returned POLK inh inactive, Pol iota inh inconclusive, FEN1 inhibitor inactive, POLB inh inactive, Pol eta inh inactive and WRN inhibitor inactive.
`CCOc1ccc(-c2nn(-c3ccccc3)cc2/C=C2\SC(=S)N(C3CCS(=O)(=O)C3)C2=O)cc1` (configuration not stated) gave POLK inh inactive, Pol iota inh inactive, FEN1 inhibitor inactive, POLB inh inactive, Pol eta inh inactive and WRN inhibitor inactive.
For CCN1C(=O)CC(c2ccccc2)CC1=O the results were POLK inh inactive, Pol iota inh 79µM, FEN1 inhibitor inactive, Pol eta inh inactive and WRN inhibitor inactive.
`COc1ccc(C=C2CS(=O)(=O)CC(=Cc3ccc(OC)cc3)C2=O)cc1` gave Pol eta inh 50µM and WRN inhibitor inactive.
Screening C/C(=N/Nc1ccc(C(=O)O)cc1)c1ccc(O)c(O)c1O returned POLK inh inactive, Pol iota inh inactive, FEN1 inhibitor inconclusive, POLB inh 22µM, Pol eta inh inconclusive and WRN inhibitor inconclusive.
`Cc1ccc(NC(=O)CSc2nnc(-c3ccco3)c(-c3ccco3)n2)cc1` gave POLK inh 40µM, Pol iota inh 11µM, FEN1 inhibitor inconclusive, POLB inh 14µM, Pol eta inh 11µM and WRN inhibitor 40µM.
For COc1ccccc1CCn1c(=O)c(-c2cccs2)nc2cncnc21 the results were POLK inh inactive.
For COc1ccc2[nH]c(=O)c(CN(Cc3nnnn3Cc3ccco3)C3CCCCC3)cc2c1 the results were POLK inh 35µM, Pol iota inh 20µM, FEN1 inhibitor inactive, POLB inh 28µM, Pol eta inh inactive and WRN inhibitor inconclusive.
